# LmPK inh: qHTS Assay for Inhibitors of Leishmania Mexicana Pyruvate Kinase (LmPK); purified LmPK, Kinase-Glo ATP luminescence, 1 h; Potency, µM (titrated, usually from 57.5 µM), for the others: top-dose activity change, negative = inhibition, most hits filed as inhibitors; Q27686; hit rate 0.37% among 290,000; further: potency means the concentration at half of the fitted maximal effect; on the % scale 0 is the no-effect control and ±100 the full control effect
#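 Purified LmPK (0.1 nM) converted ADP (0.1 mM) to ATP with PEP (0.5 mM) in imidazole buffer pH 7.2 with KCl and MgCl2, 1 h at room temperature. ATP was read by Kinase-Glo luminescence; data normalized to uninhibited and no-enzyme controls.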
# Giardia FBPA inh: qHTS Assay for Inhibitors of Fructose-1,6-bisphosphate Aldolase from Giardia Lamblia | A8B2U2 | purified Giardia FBPA | Potency, µM (highest dose often 59.6 µM), inactives show at the top dose activity, negative = inhibition, most hits filed as inhibitors | hit rate 0.71% among 290,000 | AID 2451, 2010; further: potency means the concentration at half of the fitted maximal effect; on the % scale 0 is the no-effect control and ±100 the full control effect; nearly all actives have a fitted effect of over 55% in size
# Target sequence (A8B2U2 whole entry, looked up): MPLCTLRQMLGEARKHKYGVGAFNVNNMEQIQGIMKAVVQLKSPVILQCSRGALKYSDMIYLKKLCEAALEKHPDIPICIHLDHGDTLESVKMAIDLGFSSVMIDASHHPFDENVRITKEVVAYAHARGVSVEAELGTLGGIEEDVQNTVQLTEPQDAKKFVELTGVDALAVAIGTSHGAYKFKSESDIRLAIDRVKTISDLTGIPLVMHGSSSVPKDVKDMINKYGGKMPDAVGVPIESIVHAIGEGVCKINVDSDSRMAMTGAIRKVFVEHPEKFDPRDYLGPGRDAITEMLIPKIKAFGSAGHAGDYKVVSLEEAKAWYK
#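 Giardia FBPA (40 nM reagent) was preincubated 10 min at RT with compound (up to 57.5 uM final), then substrate plus GAPDH/TPI/NAD/arsenate coupling system with diaphorase/resazurin was added; resorufin fluorescence (525/598 nm) was read after 20 min.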
# Tb PYK inh: qHTS of Trypanosoma Brucei Inhibitors | Potency, µM (highest dose often 76.8 µM), without a hit: at the highest dose activity, negative = inhibition, usual class: inhibitors | hit rate 0.12% among 410,000 | TbPYK enzyme, Kinase-Glo Plus ATP luminescence, 45 min; further: potency means the concentration at half of the fitted maximal effect; on the % scale 0 is the no-effect control and ±100 the full control effect; nearly all actives have a fitted effect of over 50% in size
#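 Luminescence from Kinase-Glo Plus, added after a 45-minute room-temperature reaction, served as the end-point read-out. The enzyme and substrate were preincubated with compound before ADP (130 uM final) initiated turnover. Concentration-effect curves came from normalized qHTS data.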
# Shiga toxin inh: A qHTS for Small Molecule Inhibitors of Shiga Toxin | AID 2315, 2010 | hit rate 9.2% among 290,000 | inhibition, % at 38.7 µM | Vero cells, Shiga toxin protein synthesis inhibition reporter; in the data active means inhibition mostly above about 28%, no sharp cut-off; inactive means mostly below about 43%; further: 0% is about no effect
# Cycloheximide cs: Cycloheximide Counterscreen for Small Molecule Inhibitors of Shiga Toxin; hit rate 12% among 300,000; cell reporter, cycloheximide protein synthesis inhibition counterscreen; max response, %; in the data active means max response mostly above about 13%, no sharp cut-off; inactive means mostly below about 14%; further: read at 38.3 µM for the half of the compounds with a filed dose; 0% is about no effect
# RE007 growth inh: qHTS Assay for Inhibitors of the HIV-1 protein Vpr. S. pombe RE007 Vpr strain, BacTiter-Glo ATP luminescence, 24 h. Potency, µM (titrated, usually from 92.2 µM), inactives show at the highest dose activity change, negative = less growth, most hits filed as inhibitors. hit rate 0.21% among 360,000. AID 651644, 2012; active means well fitted falling curve with a large enough effect; inconclusive means small, poorly fitted or top-dose-only effect; inactive means no such curve, though single readings can be large or run the other way; further: potency means the concentration at half of the fitted maximal effect; on the % scale 0 is the no-effect control and ±100 the full control effect; nearly all actives have a fitted effect of over 50% in size
#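 Fission yeast strain RE007, carrying one chromosomally integrated HIV-1 vpr copy, was seeded at OD 0.01 in PMG+AL medium with 23 nL pinned compound. After 24 h at 30 °C and 99% humidity, viability was read by BacTiter-Glo luminescence.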
# * marks the source's active call; other numbers are inactive results; i = inactive; ? = inconclusive; / = no result shown; + = active, no number; ! = not active in a repeat; [ ] = dose if it differs, or a comment. Many of the other results were omitted from the sample, so hits are more common in it than they were. Unless noted, the call rests on the fitted dose curve; in most records, active means well fitted curve in the direction sought with a large enough effect; inconclusive means small, poorly fitted or top-dose-only effect, or another doubt; inactive means no such curve, though single readings can be large; an effect the other way counts as inactive or inconclusive.
SMILES,LmPK inh,Giardia FBPA inh,Tb PYK inh,Shiga toxin inh,Cycloheximide cs,RE007 growth inh
CC(C(=O)Nc1ccc2c(c1)OCO2)N1CCC(N2CCCCC2)CC1 (configuration not stated),/,/,1%,/,/,6%
COc1ccc2sc(NC(C)=O)nc2c1,-28%,2%,-1%,64*,34*,2%
COc1ccc(NC(=O)/C=C/c2ccccc2)cn1,-7%,-26%,22%,86*,35*,-16%
CC(=O)Nc1ccn(C2CC3OCC(NC(=O)C(Cc4ccccc4)NC(=O)OC(C)(C)C)C3O2)c(=O)n1 (configuration not stated),/,8%,/,-5,15,/
CCOc1ccc(-n2nc3ccc(NC(=O)c4ccc(-c5cccc(Cl)c5)o4)cc3n2)cc1,/,/,-1%,/,/,/
Cc1nn(C(=O)c2nn(C)cc2[N+](=O)[O-])c(C)c1Br,-9%,1%,1%,2,-5,0%
CNc1ccccc(C(=O)/C=C/c2ccccc2OC)c1=O,2%,11µM*,-22%,55*,31*,-28%
O=C(Nc1ccc(F)c(F)c1)NC1CCCCC1,-3%,-3%,-5%,50*,30*,13%
C[C@H]1COC2=C1C(=O)C(=O)c1c2ccc2c1CCCC2(C)C,0%,?,-4%,59*,26*,-29%
O=C(Nc1ccc(Cl)c(Cl)c1)OCc1cccnc1,2%,2%,0%,42*,20*,-16%
O=C(O)c1ccccc1N/N=C\c1ccnc2ccccc12,-17%,-2%,-9%,43,28*,-11%
FC(F)Oc1ccc(-c2csc(NNC3=NCCCCC3)n2)cc1,-5%,?,-21%,35,21*,-8%
COc1ccc(Nc2ncc3c(n2)CCN(Cc2cccc(F)c2F)C3)c(OC)c1,/,/,0%,/,/,/
CCn1nc(C)c(CN2CCCC(CO)(Cc3cccc(Cl)c3)C2)c1C (configuration not stated),3%,4%,-3%,-5,-3,-15%
CCC(C=C[C@@H]1OC(=O)C=C[C@H]1C)=C[C@H](C)CC=CC(C)=C[C@@H](C)C(=O)[C@@H](C)[C@H](O)[C@@H](C)CC(C)=CC(=O)O,/,?,/,i,6,/
CCCCCCC(O)C/C=C\CCCCCCCC(=O)O (configuration not stated),/,/,5%,/,/,/
Cc1ccc(S(=O)(=O)N2CCN(S(=O)(=O)c3cccs3)CC2)cc1,-6%,/,-2%,56*,33*,-5%
CCCOc1ccc(Cc2nc(N)nc(N)n2)cc1,6%,0%,2%,9,-2,9%
Cc1ccc(NC(=S)NCCc2cnc[nH]2)cc1C,1%,-14%,2%,-8,-2,?
O=C(Nc1ccc(Cl)cc1)NC1CCCCC1Cc1ccco1 (configuration not stated),3%,0%,-6%,-7,3,6%
C=CCOc1c(Br)cc(CNn2c(C)n[nH]c2=S)cc1OC,9%,20%,?,-3,-1,3%
Clc1ccc(Nc2nc(C3CC3)cs2)cc1,5%,-9%,-5%,102*,56*,-27%
C(=N\N1CCN(c2ccccn2)CC1)/c1cccc2ccccc12,-3%,-7%,-1%,43*,17*,-11%
Nc1ccc(O)c2c(=O)cc(-c3ccccc3Cl)oc12,-5%,0%[89.2 µM],3%,61*,45*!,-2%
Cn1cc(Cl)c(C(=O)Nc2cccc(Cl)c2Cl)n1,-1%,-1%,-2%,29,42*,-9%
SMILES,LmPK inh,Giardia FBPA inh,Tb PYK inh,Shiga toxin inh,Cycloheximide cs,RE007 growth inh
Cn1c(O)c(N=NC(=O)CNC(=O)c2ccco2)c2ccccc21,-3%,-8%,3%,-9,-1,-3%
COP(=O)(OC)C(Nc1ccc(Cl)cc1)c1ccccc1 (configuration not stated),-2%,-7%,-1%,/,-2,3%
Cc1cc2ccccn2c1C(=O)c1cccc([N+](=O)[O-])c1,-2%,-12%,0%,14,-2,4%
Fc1ccc(-n2c(-c3ccco3)n[nH]c2=S)cc1,?,-17%,8.9µM*,-3,-1,12%
Clc1ccc2c(N/N=C/c3ccccc3Br)ccnc2c1,-3%,-3%,0%,11,-3,-1%
CSc1ncc(C(=O)Nc2cc(C)cc(C)c2)c(-c2ccccc2)n1,/,/,-3%,/,/,/
Cc1ccc(/C=N/c2sc3c(c2C#N)CCC3)s1,-16%,-4%,-12%,114*,55*,-13%
CCc1nc(SCc2ccc([N+](=O)[O-])cc2)n[nH]1,0%,-17%,-6%,76*,36*,14%
CC(C)CCn1c(O)c(N=NC(=O)c2ccco2)c2ccccc21,4%,0%,-4%,24*,22,5%
CCc1ccc(CN(C)C(=O)c2cc(COc3ccc(OC)cc3Cl)on2)nc1,-7%,-1%,-5%,84*,68*,-14%
Cc1cccc(C(=O)n2c(=S)nc3cc(C)ccn32)c1,11µM*,5%,-6%,126*,46*,-13%
O=C(NC1CCCCCC1)c1ccc(N2CCCC2=O)cc1,?,1%,-4%,74*,21,-21%
COc1cc(C2=NOC(C(=O)N3CCCc4ccccc43)C2)cc(OC)c1OC (configuration not stated),1%,13%,-3%,1,-4,5%
CC(C)(C)C1CCc2c(sc(NC(=O)Cn3nnc(-c4cccc(C(F)(F)F)c4)n3)c2C#N)C1 (configuration not stated),/,/,9%,/,/,/
Cc1ccc(S(=O)(=O)N2CCOCC2)cc1NC(=O)CNCc1ccc(Cl)cc1Cl,/,/,-5%,/,/,-9%
CCOC(=O)C1CCCN(C(=O)C2CCN(S(=O)(=O)c3c(C)noc3/C=C/c3ccc(C)cc3)CC2)C1 (configuration not stated),/,/,-4%,/,/,/
CCOC(=O)CSc1nc2cc3c(cc2c(=O)n1CCCC(=O)NCCc1ccc(OC)c(OC)c1)OCO3,/,/,8%,/,/,/
O=C(NCCCNC1CCCCC1)c1ccc(/C=N/O)nc1,1%,-3%,-25%,13,1,-20%
COc1cccc(OCC(=O)N2CCCc3ccccc32)c1,0%,6%,1%,26,37*,-9%
C(#Cc1ccccc1)Cn1nnc2ccccc21,3%,-4%,4%,49*,37*,17%
Cc1cccc(NC(=O)CN2CCN(C(=O)c3cnn(Cc4ccccc4)c3)CC2)c1C,/,/,-1%,/,/,39%
O=C(Nc1nccs1)c1cccc(N2C(=O)C3C4C=CC(C4)C3C2=O)c1 (configuration not stated),-1%,-1%,11%,-3,-4,-25%
S=c1[nH]nc(-c2ccc3ccccc3n2)n1-c1ccccc1Cl,28µM*,-19%,-11%,11,5,-17%
